The supplement of paper PMC10849652
Targets with a hit are over-represented here; the source holds about 7,900 in all. About 0.6% of all pairs of compound and target were hits.

compound: C#Cc1cccc(Nc2ncnc3cc(OCCOC)c(OCCOC)cc23)c1 [erlotinib]; experiment: log2 fold change, soluble protein after heating vs DMSO (PISA); higher = thermal stabilisation; K562 cells, 10 uM, 30 min; active = over 0.2 and 3.5 SD of the protein, either way, in both replicates (recomputed)
In short: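 K562 cells at 2×10^6 cells/mL were treated for 30 min with 10 μM compound, and aliquots were heated for 3 min over 48°C-58°C before pooling. Extraction used PBS with 0.5% NP-40 at 4°C, and soluble protein was the supernatant after 21,000xg for 90 min, measured by TMTpro 16plex LC-MS/MS with channel sums equalised. Thermal stability values, relative to control samples and from duplicates, are log2 fold changes.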

Chain of UniProt Q9BUP3 (Q9BUP3 whole entry, looked up): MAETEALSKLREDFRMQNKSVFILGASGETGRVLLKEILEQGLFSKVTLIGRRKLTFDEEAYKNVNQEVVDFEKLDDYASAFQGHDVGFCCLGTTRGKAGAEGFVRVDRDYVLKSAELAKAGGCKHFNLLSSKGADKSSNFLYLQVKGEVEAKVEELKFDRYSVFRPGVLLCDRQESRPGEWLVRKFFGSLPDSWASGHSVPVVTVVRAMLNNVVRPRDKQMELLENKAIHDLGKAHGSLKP
Chain of UniProt O00291 (O00291 whole entry, looked up): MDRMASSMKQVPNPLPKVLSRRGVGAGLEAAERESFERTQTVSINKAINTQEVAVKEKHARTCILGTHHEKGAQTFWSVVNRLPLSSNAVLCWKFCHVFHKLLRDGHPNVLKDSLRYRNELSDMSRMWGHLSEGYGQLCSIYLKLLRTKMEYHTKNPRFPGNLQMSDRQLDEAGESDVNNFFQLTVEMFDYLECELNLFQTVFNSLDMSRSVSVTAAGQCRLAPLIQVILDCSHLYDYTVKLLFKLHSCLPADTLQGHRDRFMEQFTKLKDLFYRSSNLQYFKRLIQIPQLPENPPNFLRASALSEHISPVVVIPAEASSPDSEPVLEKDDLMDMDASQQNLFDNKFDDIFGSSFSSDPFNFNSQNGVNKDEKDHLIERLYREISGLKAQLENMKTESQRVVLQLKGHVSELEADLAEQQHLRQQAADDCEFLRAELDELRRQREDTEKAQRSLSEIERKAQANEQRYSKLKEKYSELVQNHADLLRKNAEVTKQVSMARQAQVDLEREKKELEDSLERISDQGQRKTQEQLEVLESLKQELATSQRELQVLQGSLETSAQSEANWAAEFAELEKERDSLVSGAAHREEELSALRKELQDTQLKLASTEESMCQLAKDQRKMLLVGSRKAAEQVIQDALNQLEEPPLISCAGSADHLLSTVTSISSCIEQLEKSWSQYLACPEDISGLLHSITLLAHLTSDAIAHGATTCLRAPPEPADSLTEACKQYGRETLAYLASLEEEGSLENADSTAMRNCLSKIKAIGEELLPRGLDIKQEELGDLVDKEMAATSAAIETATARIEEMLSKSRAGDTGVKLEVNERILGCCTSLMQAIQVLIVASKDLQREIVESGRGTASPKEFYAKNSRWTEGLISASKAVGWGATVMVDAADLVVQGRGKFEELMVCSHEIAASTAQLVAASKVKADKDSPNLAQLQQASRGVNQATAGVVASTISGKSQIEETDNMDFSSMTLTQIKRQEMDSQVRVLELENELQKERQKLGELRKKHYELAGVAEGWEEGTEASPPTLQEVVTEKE
Chain of UniProt P29084 (P29084 whole entry, looked up): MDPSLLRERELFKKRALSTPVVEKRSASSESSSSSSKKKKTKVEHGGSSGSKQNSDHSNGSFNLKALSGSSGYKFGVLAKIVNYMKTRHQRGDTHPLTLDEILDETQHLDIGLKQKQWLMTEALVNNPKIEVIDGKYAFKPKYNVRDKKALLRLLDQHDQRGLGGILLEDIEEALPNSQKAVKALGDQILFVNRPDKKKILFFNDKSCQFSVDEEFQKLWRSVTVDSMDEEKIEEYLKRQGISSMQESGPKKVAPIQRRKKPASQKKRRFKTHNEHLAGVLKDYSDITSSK
Chain of UniProt P00367 (P00367 whole entry, looked up): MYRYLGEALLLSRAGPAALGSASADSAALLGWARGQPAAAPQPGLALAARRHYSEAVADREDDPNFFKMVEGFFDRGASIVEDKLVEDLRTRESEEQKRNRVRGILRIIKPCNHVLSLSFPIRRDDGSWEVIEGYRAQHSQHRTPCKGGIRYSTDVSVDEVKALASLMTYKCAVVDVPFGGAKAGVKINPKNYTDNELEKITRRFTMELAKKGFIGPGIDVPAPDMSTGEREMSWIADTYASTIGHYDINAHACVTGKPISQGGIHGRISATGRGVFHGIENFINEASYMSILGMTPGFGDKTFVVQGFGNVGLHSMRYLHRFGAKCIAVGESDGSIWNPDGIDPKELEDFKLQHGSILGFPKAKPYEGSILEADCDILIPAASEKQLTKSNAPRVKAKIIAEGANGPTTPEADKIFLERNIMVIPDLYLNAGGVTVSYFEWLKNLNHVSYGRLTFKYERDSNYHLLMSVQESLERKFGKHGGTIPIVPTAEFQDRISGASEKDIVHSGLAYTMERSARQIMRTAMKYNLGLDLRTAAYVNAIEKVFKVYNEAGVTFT
Chain of UniProt P36969 (P36969 whole entry, looked up): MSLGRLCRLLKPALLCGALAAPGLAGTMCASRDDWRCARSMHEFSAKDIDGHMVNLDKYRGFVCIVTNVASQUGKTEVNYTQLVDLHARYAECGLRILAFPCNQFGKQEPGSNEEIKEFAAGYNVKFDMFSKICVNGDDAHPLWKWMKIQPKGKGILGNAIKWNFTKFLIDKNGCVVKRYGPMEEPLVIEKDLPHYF
Chain of UniProt Q53FT3 (Q53FT3 whole entry, looked up): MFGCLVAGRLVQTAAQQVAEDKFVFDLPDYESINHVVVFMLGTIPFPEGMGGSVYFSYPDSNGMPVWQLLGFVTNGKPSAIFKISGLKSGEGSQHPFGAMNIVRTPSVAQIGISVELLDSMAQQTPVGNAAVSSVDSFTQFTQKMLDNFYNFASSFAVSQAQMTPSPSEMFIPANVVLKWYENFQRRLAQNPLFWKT
Chain of UniProt Q01628 (Q01628 whole entry, looked up): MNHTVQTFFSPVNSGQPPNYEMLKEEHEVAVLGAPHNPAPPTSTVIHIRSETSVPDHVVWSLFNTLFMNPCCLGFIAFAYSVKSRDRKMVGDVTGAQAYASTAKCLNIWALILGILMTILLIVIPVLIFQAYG
Chain of UniProt Q53R41 (Q53R41 whole entry, looked up): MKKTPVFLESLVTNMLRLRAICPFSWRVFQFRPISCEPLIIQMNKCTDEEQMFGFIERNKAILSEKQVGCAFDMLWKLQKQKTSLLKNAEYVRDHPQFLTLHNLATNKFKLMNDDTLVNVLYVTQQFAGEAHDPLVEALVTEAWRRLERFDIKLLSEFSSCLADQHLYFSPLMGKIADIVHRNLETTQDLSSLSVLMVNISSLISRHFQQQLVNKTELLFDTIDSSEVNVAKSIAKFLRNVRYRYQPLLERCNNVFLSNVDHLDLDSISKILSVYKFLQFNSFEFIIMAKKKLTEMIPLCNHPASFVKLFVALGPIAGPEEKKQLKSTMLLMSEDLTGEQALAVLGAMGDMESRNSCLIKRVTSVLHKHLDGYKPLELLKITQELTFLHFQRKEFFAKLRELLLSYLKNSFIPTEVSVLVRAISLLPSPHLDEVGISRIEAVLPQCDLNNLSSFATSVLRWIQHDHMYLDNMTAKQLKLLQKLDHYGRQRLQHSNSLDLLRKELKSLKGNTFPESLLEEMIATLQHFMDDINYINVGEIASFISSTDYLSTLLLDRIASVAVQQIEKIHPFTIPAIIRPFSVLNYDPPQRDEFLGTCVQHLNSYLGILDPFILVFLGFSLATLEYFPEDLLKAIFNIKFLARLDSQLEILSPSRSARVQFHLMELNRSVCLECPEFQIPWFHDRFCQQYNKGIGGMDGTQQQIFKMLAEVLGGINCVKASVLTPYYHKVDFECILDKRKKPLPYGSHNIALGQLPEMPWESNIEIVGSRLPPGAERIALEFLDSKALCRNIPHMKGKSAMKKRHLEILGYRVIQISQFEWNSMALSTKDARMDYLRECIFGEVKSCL
Chain of UniProt Q53GQ0 (Q53GQ0 whole entry, looked up): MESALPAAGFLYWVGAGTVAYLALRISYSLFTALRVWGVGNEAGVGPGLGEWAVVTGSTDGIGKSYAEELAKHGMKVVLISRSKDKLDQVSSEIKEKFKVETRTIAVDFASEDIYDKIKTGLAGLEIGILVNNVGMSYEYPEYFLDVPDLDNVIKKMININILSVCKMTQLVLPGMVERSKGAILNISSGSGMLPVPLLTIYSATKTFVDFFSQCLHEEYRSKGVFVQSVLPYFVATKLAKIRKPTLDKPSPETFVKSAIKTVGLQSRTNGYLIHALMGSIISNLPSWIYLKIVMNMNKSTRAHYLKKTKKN
Chain of UniProt P13807 (P13807 whole entry, looked up): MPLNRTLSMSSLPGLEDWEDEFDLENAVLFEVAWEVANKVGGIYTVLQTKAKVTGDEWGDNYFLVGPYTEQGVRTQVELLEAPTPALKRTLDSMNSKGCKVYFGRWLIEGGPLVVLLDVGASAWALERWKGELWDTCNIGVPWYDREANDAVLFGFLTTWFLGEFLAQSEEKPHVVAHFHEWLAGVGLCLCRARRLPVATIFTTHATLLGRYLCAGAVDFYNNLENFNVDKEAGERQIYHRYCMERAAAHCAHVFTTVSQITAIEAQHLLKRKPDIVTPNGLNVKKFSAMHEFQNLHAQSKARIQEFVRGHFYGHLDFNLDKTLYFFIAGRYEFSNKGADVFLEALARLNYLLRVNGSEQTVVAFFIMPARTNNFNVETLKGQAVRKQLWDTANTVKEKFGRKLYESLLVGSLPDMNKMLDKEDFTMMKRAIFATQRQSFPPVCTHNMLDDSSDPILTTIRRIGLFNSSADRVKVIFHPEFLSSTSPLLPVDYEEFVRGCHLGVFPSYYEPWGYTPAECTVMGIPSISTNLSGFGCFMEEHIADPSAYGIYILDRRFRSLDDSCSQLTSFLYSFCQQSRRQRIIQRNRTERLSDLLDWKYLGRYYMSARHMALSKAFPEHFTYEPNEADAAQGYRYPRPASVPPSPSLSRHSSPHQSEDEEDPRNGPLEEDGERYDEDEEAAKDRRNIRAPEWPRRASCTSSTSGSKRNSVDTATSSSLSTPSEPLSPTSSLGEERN
Chain of UniProt P39748 (P39748 whole entry, looked up): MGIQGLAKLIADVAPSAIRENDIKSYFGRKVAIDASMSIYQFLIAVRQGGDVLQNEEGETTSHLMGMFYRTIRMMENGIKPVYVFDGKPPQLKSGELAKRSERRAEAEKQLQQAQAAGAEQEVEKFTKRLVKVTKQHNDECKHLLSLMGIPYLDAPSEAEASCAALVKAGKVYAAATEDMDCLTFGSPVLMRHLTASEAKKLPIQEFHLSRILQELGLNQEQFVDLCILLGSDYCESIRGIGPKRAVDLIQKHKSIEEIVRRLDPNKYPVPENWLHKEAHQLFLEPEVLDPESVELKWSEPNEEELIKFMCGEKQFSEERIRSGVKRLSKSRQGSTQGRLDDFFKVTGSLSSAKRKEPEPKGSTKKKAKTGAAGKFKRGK

log2 fold change, inactive:
GBF1 (UniProt Q92538) -0.012
GABARAPL1 isoform 2 (UniProt Q9H0R8) 0.071
GPX4 (UniProt P36969) -0.021
HIP1 (UniProt O00291) 0.018
HNRNPUL1 (UniProt Q9BUJ2) 0.022
HIKESHI (UniProt Q53FT3) 0.004
FEN1 (UniProt P39748) 0.126
GLCCI1 (UniProt Q86VQ1) 0.027
GID4 (UniProt Q8IVV7) -0.033
GTF2E2 (UniProt P29084) 0.028
FUT8 (UniProt Q9BYC5) -0.036
HDHD2 (UniProt Q9H0R4) 0.029
HTATIP2 isoform 3 (UniProt Q9BUP3) 0.016
GTPBP6 (UniProt O43824) -0.091
FASTKD1 (UniProt Q53R41) 0.207
GLB1 (UniProt P16278) -0.082
IFITM3 (UniProt Q01628) -0.093
GDE1 (UniProt Q9NZC3) 0.014
GLS isoform 3 (UniProt O94925) 0.09
H2AFX (UniProt P16104) 0.05
GLUD2 (UniProt P49448) 0.009
HSD17B12 (UniProt Q53GQ0) 0.004
HK2 (UniProt P52789) -0.068
GYS1 (UniProt P13807) -0.022
FARS2 (UniProt O95363) 0
HDGFL2 (UniProt Q7Z4V5) 0.002
GSTM4 (UniProt Q03013) 0.084
ICMT (UniProt O60725) 0.059
ICAM1 (UniProt P05362) 0.008
HIST2H3A (UniProt Q71DI3) 0.113
IFT80 isoform 3 (UniProt Q9P2H3) 0.04
GALNT1 (UniProt Q10472) -0.001
GLRX3 (UniProt O76003) -0.031
GLUD1 (UniProt P00367) 0.068
HOMER1 (UniProt Q86YM7) -0.103
